Results taken from PubChem BioAssay (EPA / NIEHS).
Results filed as inconclusive are left out. The source made the active and inactive calls. The calls were made as follows, unless noted: active = hit-call score of the fitted dose curve at least 0.9, where 1 is the maximum; inactive = score below 0.9.

Assays:
[1] = read-out: Interleukin-8 (IL8), CXCL8 (gene 3576); experiment: BSK_3C_IL8: BioMAP Diversity Plus: 3C Assay for Interleukin-8 (IL8) Biomarker Activity (AID 2283020); conditions: primary human endothelial cells (HUVEC); actives raise or lower the signal
How it was run: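 Primary human umbilical vein endothelial cells (3C system) were exposed to test chemical for 24 h, then IL-8 was quantified by ELISA. Responses were fitted bidirectionally against DMSO vehicle as baseline.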

[2] = read-out: Monokine induced gamma interferon (MIG), CXCL9 (gene 4283); experiment: BSK_3C_MIG: BioMAP Diversity Plus: 3C Assay for Monokine induced gamma interferon (MIG) Biomarker Activity (AID 2283021); conditions: primary human endothelial cells (HUVEC); actives raise or lower the signal;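 as to AC50: MIG protein level measured by immunoassay in the treated endothelial cultures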
How it was run: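 Primary human umbilical vein endothelial cells in the 3C system were exposed to chemical for 24 h, after which MIG was quantified by ELISA. Activity was fitted bidirectionally against DMSO as negative control and baseline.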

[3] = target: human Vitamin D Receptor (VDR), VDR (gene 7421) (UniProt P11473); experiment: ATG_VDR_TRANS: Attagene TRANS-FACTORIAL HepG2 Assay for human Vitamin D Receptor (VDR) (AID 2283022; active = hit-call score of the fitted dose curve at least 0.9, where 1 is the maximum)
Sequence of human Vitamin D Receptor (VDR), VDR (gene 7421) (P11473 whole entry, looked up, the tested form may be a part): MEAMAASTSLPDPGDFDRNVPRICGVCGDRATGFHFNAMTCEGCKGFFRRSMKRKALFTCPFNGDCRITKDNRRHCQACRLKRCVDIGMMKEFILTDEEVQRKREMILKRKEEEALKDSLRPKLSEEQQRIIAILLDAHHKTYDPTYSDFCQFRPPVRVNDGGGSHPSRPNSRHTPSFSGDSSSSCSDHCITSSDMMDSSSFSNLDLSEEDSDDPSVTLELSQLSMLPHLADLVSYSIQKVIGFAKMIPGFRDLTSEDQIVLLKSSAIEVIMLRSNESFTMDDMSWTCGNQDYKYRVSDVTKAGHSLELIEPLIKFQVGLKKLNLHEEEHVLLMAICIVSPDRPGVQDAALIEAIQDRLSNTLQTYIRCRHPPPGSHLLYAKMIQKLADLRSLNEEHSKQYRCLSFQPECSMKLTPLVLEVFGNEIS
How it was run: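 RT-PCR/capillary electrophoresis read-out of reporter mRNA induction in transiently transfected HepG2; 24 h dosing; chimeric NR-Gal4 (TRANS format); gain-of-signal fit against DMSO baseline.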

[4] = BSK_3C_SRB: Viability Assessment in the BioMAP Diversity Plus: 3C Assay (AID 2283023); conditions: primary human endothelial cells (HUVEC);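 also: cells read 24 h after compound dosing; fitted both ways against DMSO so a hit may be signal rise or drop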
How it was run: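 HUVEC, 24 h post-dose; 10% TCA fix, 0.1% SRB stain, A560 nm. Bidirectional curve fit vs DMSO negative control.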

[5] = read-out: Matrix Metallopeptidase 1 (MMP1), MMP1 (gene 4312); experiment: BSK_BE3C_MMP1: BioMAP Diversity Plus: BE3C Assay for Matrix Metallopeptidase 1 (MMP1) Biomarker Activity (AID 2283024); conditions: primary human bronchial epithelial cells; actives raise or lower the signal
How it was run: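 Primary human bronchial epithelial cells were dosed with test chemicals, and MMP1 levels were measured by ELISA 24 h later. Data were fitted bidirectionally against DMSO as the negative control and activity baseline.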

[6] = BSK_3C_Vis: BioMAP Diversity Plus: 3C Assay for Morphology Visualization (AID 2283025); conditions: primary human endothelial cells (HUVEC);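 also: fitted both ways so gain or loss versus DMSO counts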
How it was run: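 Human umbilical vein endothelial cells in the 3C system were imaged by light microscopy 24 h after chemical dosing to record cell morphology. Activity was fitted bidirectionally against DMSO as negative control and baseline; the endpoint serves as a background control.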

[7] = read-out: Pselectin, SELP (gene 6403); experiment: BSK_4H_Pselectin: BioMAP Diversity Plus: 4H Assay for Pselectin Biomarker Activity (AID 2283026); conditions: primary human endothelial cells (HUVEC); actives raise or lower the signal
How it was run: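 Primary human umbilical vein endothelial cells were exposed to test chemical for 24 h, then cell-surface P-selectin was quantified by ELISA. Activity was fitted bidirectionally against DMSO as negative control and baseline.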

[8] = BSK_4H_SRB: Viability Assessment in the BioMAP Diversity Plus: 4H Assay (AID 2283027); conditions: primary human endothelial cells (HUVEC);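 also: cells exposed to compound for 24 h before staining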;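 as to AC50: curves fitted both ways versus DMSO so AC50 may be loss or gain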
How it was run: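 Absorbance at 560 nm of SRB-stained total protein served as the viability read-out in confluent primary human umbilical vein endothelium 24 h after chemical treatment. Curves were fitted bidirectionally against DMSO as negative control.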

[9] = BSK_BE3C_SRB: Viability Assessment in the BioMAP Diversity Plus: BE3C Assay (AID 2283028); conditions: primary human bronchial epithelial cells
How it was run: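 Primary human bronchial epithelium; chemical dosing, 24 h; 10% TCA fix, 0.1% SRB stain, A560; bidirectional fit vs DMSO baseline.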

[10] = read-out: Thrombomodulin, THBD (gene 7056); experiment: BSK_3C_Thrombomodulin: BioMAP Diversity Plus: 3C Assay for Thrombomodulin Biomarker Activity (AID 2283029); conditions: primary human endothelial cells (HUVEC); actives raise or lower the signal
How it was run: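 Primary human umbilical vein endothelial cells (3C system) were exposed to chemical for 24 h, then thrombomodulin levels were measured by ELISA. Activity was fitted bidirectionally against the DMSO negative control as baseline.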

[11] = read-out: Urokinase-type plasminogen activator receptor (uPAR), PLAUR (gene 5329); experiment: BSK_4H_uPAR: BioMAP Diversity Plus: 4H Assay for Urokinase-type plasminogen activator receptor (uPAR) Biomarker Activity (AID 2283030); conditions: primary human endothelial cells (HUVEC); actives raise or lower the signal
How it was run: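 HUVEC, 24 h post-dose; uPAR by ELISA; bidirectional fit vs DMSO baseline.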

[12] = read-out: Vascular endothelial growth factor receptor 2 (Homo sapiens) (UniProt P35968); experiment: BSK_4H_VEGFRII: BioMAP Diversity Plus: 4H Assay for Vascular endothelial growth factor receptor 2 (VEGFR2) Biomarker Activity (AID 2283031); conditions: primary human endothelial cells (HUVEC); actives raise or lower the signal
How it was run: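 HUVEC (human primary), 4H system; 24 h post-dose; VEGFRII by ELISA; bidirectional curve fit vs DMSO baseline; gain or loss of signal scored.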

[13] = read-out: Human Leukocyte Antigen - DR isotype (HLADR), HLA-DRA (gene 3122); experiment: BSK_BE3C_HLADR: BioMAP Diversity Plus: BE3C Assay for Human Leukocyte Antigen - DR isotype (HLADR) Biomarker Activity (AID 2283032); conditions: primary human bronchial epithelial cells; actives raise or lower the signal
How it was run: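 Human primary bronchial epithelial cells in the BE3C system were exposed to chemicals for 24 h, after which HLA-DR levels were quantified by ELISA. Activity was fitted bidirectionally, gain or loss of signal, against DMSO as negative control and baseline.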

[14] = read-out: Vascular cell adhesion molecule 1 (VCAM1), VCAM1 (gene 7412); experiment: BSK_4H_VCAM1: BioMAP Diversity Plus: 4H Assay for Vascular cell adhesion molecule 1 (VCAM1) Biomarker Activity (AID 2283033); conditions: primary human endothelial cells (HUVEC); actives raise or lower the signal
How it was run: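 Primary human umbilical vein endothelial cells were exposed to chemicals for 24 h, after which VCAM-1 was quantified by ELISA. Responses were fitted bidirectionally against DMSO as negative control and activity baseline.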

[15] = read-out: Monokine induced gamma interferon (MIG), CXCL9 (gene 4283); experiment: BSK_BE3C_MIG: BioMAP Diversity Plus: BE3C Assay for Monokine induced gamma interferon (MIG) Biomarker Activity (AID 2283035); conditions: primary human bronchial epithelial cells; actives raise or lower the signal;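 also: MIG protein measured by ELISA in BE3C cultures after 24 h of dosing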
How it was run: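 MIG level was determined by ELISA after 24 h chemical treatment of primary human bronchial epithelial cells. Values were fitted bidirectionally with DMSO as the negative control and activity baseline.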

[16] = read-out: Transforming growth factor beta 1 (TGFb1), TGFB1 (gene 7040); experiment: BSK_BE3C_TGFb1: BioMAP Diversity Plus: BE3C Assay for Transforming growth factor beta 1 (TGFb1) Biomarker Activity (AID 2283036); conditions: primary human bronchial epithelial cells; actives raise or lower the signal
How it was run: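 Human primary bronchial epithelial cells (BE3C system) were dosed with chemical and TGF-b1 levels measured by ELISA at 24 h. Activity was fitted bidirectionally relative to DMSO negative control as baseline.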

[17] = read-out: Plasminogen activator inhibitor-1 (PAI1), SERPINE1 (gene 5054); experiment: BSK_BE3C_PAI1: BioMAP Diversity Plus: BE3C Assay for Plasminogen activator inhibitor-1 (PAI1) Biomarker Activity (AID 2283037); conditions: primary human bronchial epithelial cells; actives raise or lower the signal
How it was run: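 Human primary bronchial epithelial cells were exposed to chemical for 24 h, then PAI-1 was quantified by ELISA. Activity was fitted bidirectionally relative to the DMSO negative control baseline.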

[18] = read-out: urokinase plasminogen activator (uPA), PLAU (gene 5328); experiment: BSK_BE3C_uPA: BioMAP Diversity Plus: BE3C Assay for urokinase plasminogen activator (uPA) Biomarker Activity (AID 2283038); conditions: primary human bronchial epithelial cells; actives raise or lower the signal;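 also: uPA protein level quantified by ELISA in cell cultures; uPA read one day after compound addition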
How it was run: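 ELISA read-out of uPA in human lung primary bronchial epithelial cultures, 24 h post-dosing. Gain or loss of signal fitted bidirectionally relative to DMSO baseline; cytotoxicity checked in parallel cultures via SRB total protein stain.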

[19] = read-out: Urokinase-type plasminogen activator receptor (uPAR), PLAUR (gene 5329); experiment: BSK_BE3C_uPAR: BioMAP Diversity Plus: BE3C Assay for Urokinase-type plasminogen activator receptor (uPAR) Biomarker Activity (AID 2283039); conditions: primary human bronchial epithelial cells; actives raise or lower the signal
How it was run: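 Primary human bronchial epithelial cells were dosed with chemical and harvested 24 h later; uPAR was quantified by ELISA. Activity was fitted bidirectionally against DMSO as negative control and baseline.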

[20] = read-out: Interferon-gamma inducible Protein 10 (IP10), CXCL10 (gene 3627); experiment: BSK_BE3C_IP10: BioMAP Diversity Plus: BE3C Assay for Interferon-gamma inducible Protein 10 (IP10) Biomarker Activity (AID 2283034); conditions: primary human bronchial epithelial cells; actives raise or lower the signal
How it was run: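 Human primary bronchial epithelial cells were exposed to chemicals for 24 hours, after which IP-10 levels were measured by ELISA. Data were fitted bidirectionally against DMSO, which served as the negative control and activity baseline.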

Measured: AC50

Oc1ccc(/C=C/c2cc(O)cc(O)c2)cc1
active: [6] 20 µM | [8] 20 µM | [11] 1.24 µM | [13] 20 µM | [19] 11.1 µM
inactive: [1] | [2] | [3] | [4] | [5] | [7] | [9] | [10] | [12] | [14] | [15] | [16] | [17] | [18]

C=C(C)C(=O)OCCCCCCCCCCCC
inactive: [1] | [2] | [3] | [4] | [6] | [7] | [8] | [9] | [10] | [11] | [12] | [13] | [14] | [20] | [15] | [16] | [17] | [18] | [19]

CC(Cl)COP(=O)(OCC(C)Cl)OCC(C)Cl (stereo unspecified)
inactive: [1] | [2] | [3] | [4] | [6] | [7] | [9] | [10] | [11] | [12] | [13] | [14] | [20] | [15] | [16] | [17] | [18] | [19]

C=CC(=O)OCC(C)OCC(C)OCC(C)OC(=O)C=C (stereo unspecified)
active: [1] 20 µM | [2] 35.5 µM | [4] 20 µM | [6] 16 µM | [7] 13.2 µM | [8] 12.1 µM | [11] 31.1 µM | [13] 13.6 µM | [14] 10.1 µM | [20] 30.6 µM
inactive: [3] | [9] | [10] | [12] | [15] | [16] | [17] | [18] | [19]

Cc1ccc([N+](=O)[O-])cc1N
inactive: [1] | [2] | [3] | [4] | [6] | [7] | [9] | [10] | [11] | [12] | [13] | [14] | [20] | [15] | [16] | [17] | [18] | [19]

C=CC(=O)NCOCCCC
inactive: [1] | [2] | [3] | [4] | [6] | [7] | [8] | [9] | [10] | [11] | [12] | [13] | [14] | [20] | [15] | [16] | [17] | [18] | [19]

C=CC(=O)NC(C)(C)C
inactive: [1] | [2] | [3] | [4] | [6] | [7] | [8] | [9] | [10] | [11] | [12] | [13] | [14] | [20] | [15] | [16] | [17] | [18] | [19]
